Rows were chosen to be rich in hits. Some 5.9% of all compounds tested hit in one or more screens of this group.
Gal4-VP16 FLuc = Gal4-VP16 reporter inhibition counter-screen. AID 2546. Potency, µM (titrated, usually from 53.6 µM), inactives show at the top dose activity, negative = inhibition, actives largely listed as inhibitors. 3.5% of 310,000 active. Drosophila S2 Gal4-VP16 UAS-luciferase, luminescence, 20 h;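 also: Gal4-VP16 expression switched on by copper sulfate through the metallothionein promoter; % is scaled to controls: 0 for no effect and ±100 for the full control effect; nearly all actives have a fitted effect of over 50% in size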
GLP-1R agonist = activates the human GLP-1 receptor; P43220; HEK293 GLP-1R CRE-luciferase, luminescence, 4-6 h; cells express a hypersensitive GLP-1R form; Potency, µM (series often up to 45.6 µM), for inactives: at the top dose activation, most hits filed as activators; 0.007% of 380,000 active; also: % of control where 0% means no effect
Target sequence (P43220 whole entry, looked up): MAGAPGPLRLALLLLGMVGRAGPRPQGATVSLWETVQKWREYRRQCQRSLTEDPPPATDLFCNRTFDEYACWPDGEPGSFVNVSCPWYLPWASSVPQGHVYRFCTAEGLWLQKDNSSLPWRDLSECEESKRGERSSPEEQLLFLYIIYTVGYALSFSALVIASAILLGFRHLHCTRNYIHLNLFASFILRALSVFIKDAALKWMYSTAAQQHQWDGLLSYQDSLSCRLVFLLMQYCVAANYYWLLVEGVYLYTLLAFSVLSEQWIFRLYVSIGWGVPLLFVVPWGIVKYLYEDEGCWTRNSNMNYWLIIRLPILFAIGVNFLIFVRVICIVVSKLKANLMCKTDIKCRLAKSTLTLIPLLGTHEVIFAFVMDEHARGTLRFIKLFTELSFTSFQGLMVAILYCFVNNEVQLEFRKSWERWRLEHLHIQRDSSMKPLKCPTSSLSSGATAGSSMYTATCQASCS
RORg inh = inhibitors of mouse ROR gamma transcriptional activity; P51450; Potency, µM (titrated, usually from 53.6 µM), for the others: at the highest dose activity change, negative = inhibition, actives largely listed as inhibitors; Drosophila S2 Gal4-RORgamma UAS-luciferase reporter, 20 h; 5.4% of 310,000 active; AID 2551; also: % is scaled to controls: 0 for no effect and ±100 for the full control effect; nearly all actives have a fitted effect of over 60% in size
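In this cell-based reporter format, copper sulfate (700 uM final) drives Gal4–ROR gamma fusion expression from a metallothionein promoter in Drosophila Schneider cells; compounds preincubated 1 hr, reporter read after 20 hr at ambient temperature.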
GLP1R inv ag = GLP-1 receptor (human) inverse agonism; P43220; HEK293 GLP-1R CRE-luciferase, luminescence, 24 h; GLP-1R form is constitutively active; Potency, µM (titrated, usually from 38.3 µM), without a hit: at the top dose activity change, negative = inhibition, hits mostly inhibitors; 1.6% of 410,000 active; also: % is scaled to controls: 0 for no effect and ±100 for the full control effect; nearly all actives have a fitted effect of over 55% in size
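Inverse agonists were sought by their lowering of basal cAMP reporter luciferase output in HEK293 cells stably carrying constitutively active human GLP-1R, after 24 h compound treatment.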
HEK293 tox = cytotoxicity counter-screen for GLP-1 receptor inverse agonists; AID 624418; 0.13% of 410,000 active; Potency, µM (titrated, usually from 38.3 µM), for the others: at the highest dose activity change, negative = inhibition, usual class: inhibitors; HEK293 cAMP-luciferase reporter cells, luminescence, 24 h;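 also: loss of luciferase light is scored as toxicity; % is scaled to controls: 0 for no effect and ±100 for the full control effect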
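Here, cytotoxicity is scored as loss of luminescence. The MLSMR collection was tested on cells seeded in medium containing 10% Nu serum, with a 24 hr compound exposure preceded by 12 hours of culture.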
The depositor's hits bear a star; [ ] = remark or other dose. Calls follow the shape of the dose curve; as a rule, active = well fitted curve in the direction sought with a large enough effect; inconclusive = small, poorly fitted or top-dose-only effect, or another doubt; inactive = no such curve, though single readings can be large; an effect the other way counts as inactive or inconclusive. Potency is read from the fitted curve at half-maximal effect.

`CCOc1ccc(NC(=O)c2sc3nc4c(cc3c2N)CN(Cc2ccccc2)CC4)cc1` gave GLP1R inv ag 9% and HEK293 tox 2%.
CC(C)CC1=NN(C(=O)c2ccncc2)C(O)(C(F)(F)F)C1 (stereo not drawn) was read as Gal4-VP16 FLuc inconclusive, GLP-1R agonist -1%, RORg inh -41%, GLP1R inv ag 1.1µM* and HEK293 tox -23%.
CCCCNc1c2c(nc3c(-c4ccccc4)c(C)nn13)CCC2 was read as Gal4-VP16 FLuc 1%, GLP-1R agonist 23%, RORg inh -4%, GLP1R inv ag 0% and HEK293 tox 4%.
`CCN(CC)CCNC(=O)Cn1ncc2c3ccccc3n(Cc3ccc(Cl)cc3)c2c1=O` gave GLP1R inv ag -24% and HEK293 tox -8%.
`COc1ccc(C(=O)Nn2c(SCc3cccc([N+](=O)[O-])c3)nc3ccccc3c2=O)cc1` gave Gal4-VP16 FLuc inconclusive, GLP-1R agonist -17%, RORg inh -14%, GLP1R inv ag 5.6µM* and HEK293 tox 5%.
Screening COc1cccc(/C=N/NC(=O)CNC(=O)c2cccs2)c1O returned Gal4-VP16 FLuc 11µM*, GLP-1R agonist 11%, RORg inh 3.2µM*, GLP1R inv ag inconclusive and HEK293 tox inconclusive.
Screening CCCn1c(NC(=O)c2ccccc2Br)nc2ccccc21 returned Gal4-VP16 FLuc 2.8µM*, GLP-1R agonist 13%, RORg inh 0.35µM*, GLP1R inv ag inconclusive and HEK293 tox 0%.
Screening CCOC(=O)c1c(S(=O)(=O)N2CCCC(C(=O)NCc3cccc(OC)c3)C2)c(C)n(C)c1C (stereo not drawn) returned GLP1R inv ag -6% and HEK293 tox 11%.
For CC(=O)N1CCc2cc(S(=O)(=O)NC(CC(C)C)C(=O)NCCc3ccccc3)ccc21 (stereo not drawn) the results were GLP1R inv ag 3% and HEK293 tox 0%.
`S=c1[nH]nc(-c2cccc3ccccc23)n1-c1cccnc1` gave Gal4-VP16 FLuc -2%, GLP-1R agonist 0%, RORg inh -43%, GLP1R inv ag 9% and HEK293 tox -7%.
`COc1ccc(Br)c(C(=O)Nc2nc3ccccc3[nH]2)c1` gave Gal4-VP16 FLuc 5%, GLP-1R agonist 17%, RORg inh -44%, GLP1R inv ag 26% and HEK293 tox -3%.
For COc1ccc(NC(=O)CN(C)CC(=O)Nc2ccccc2SC)cc1 the results were Gal4-VP16 FLuc 23%, GLP-1R agonist -1%, RORg inh -1%, GLP1R inv ag 23% and HEK293 tox 15%.
`Cc1cc(C)n(Cc2ccc(C(=O)N/N=C/c3ccc(-c4ccc([N+](=O)[O-])cc4)o3)o2)n1` gave Gal4-VP16 FLuc 6.3µM*, GLP-1R agonist -3%, RORg inh 8.9µM*, GLP1R inv ag -4% and HEK293 tox -7%.
For O=C(NCc1ccccn1)NC12CC3CC(CC(C3)C1)C2 the results were Gal4-VP16 FLuc 4%, GLP-1R agonist -2%, RORg inh -43%, GLP1R inv ag 0% and HEK293 tox 3%.
C=CC[C@@H]1C=C[C@H](O/N=C2\c3cc(OC)ccc3O[C@H](c3cccc(OC)c3)[C@H]2O)[C@H](CO)O1 was read as Gal4-VP16 FLuc -8%[10 µM] and RORg inh 4%[10 µM].
CCC1CCCCN1C(=O)c1cc(COc2ccc3ncccc3c2)on1 (stereo not drawn) was read as Gal4-VP16 FLuc 2.8µM*, GLP-1R agonist 5%, RORg inh inconclusive, GLP1R inv ag -29% and HEK293 tox -7%.
`O=C(CC(Nc1cccc(Cl)c1Cl)C(=O)O)c1ccccc1` (stereo not drawn) gave Gal4-VP16 FLuc 26%[10 µM], GLP-1R agonist -5%, RORg inh 11µM*, GLP1R inv ag -10% and HEK293 tox -7%.
For Cc1cccc(Cn2c(=O)n(Cc3ccccc3)c(=O)c3c2c2cc(C)ccc2n3C)c1 the results were GLP-1R agonist -1%, GLP1R inv ag 6% and HEK293 tox -4%.
For CCN1CC(CN(C)Cc2cn(-c3ccc(C)cc3)nc2-c2ccc(F)cc2)CC1=O (stereo not drawn) the results were Gal4-VP16 FLuc 21%, GLP-1R agonist 13%, RORg inh inconclusive, GLP1R inv ag inconclusive and HEK293 tox 4%.
`Cc1ccc(NC(=S)N2CCCC(c3nc4ccccc4[nH]3)C2)cc1` (stereo not drawn) gave Gal4-VP16 FLuc -4%, GLP-1R agonist 3%, RORg inh inconclusive, GLP1R inv ag inconclusive and HEK293 tox -7%.
`COc1ccc2sc(NC(=O)c3ccco3)nc2c1` gave Gal4-VP16 FLuc inconclusive, GLP-1R agonist -5%, RORg inh 10µM*, GLP1R inv ag inconclusive and HEK293 tox 6%.
Screening COc1ccc(-c2n[nH]c(=S)n2-c2ccccc2C)cc1OC returned Gal4-VP16 FLuc inconclusive, GLP-1R agonist -1%, RORg inh 11µM*, GLP1R inv ag 16% and HEK293 tox -13%.
For CC(/C=C/c1ccccc1F)=N\NC(=O)c1ccccc1 the results were Gal4-VP16 FLuc 7.1µM*, GLP-1R agonist 4%, RORg inh 3.2µM*, GLP1R inv ag 21% and HEK293 tox -26%.
Screening COCCn1c(COc2ccc(C)cc2)nc2ccccc21 returned Gal4-VP16 FLuc -16%, GLP-1R agonist 7%, RORg inh 11µM*, GLP1R inv ag inconclusive and HEK293 tox -5%.
Screening O=C1CC(SC(=NCc2ccc3c(c2)OCO3)Nc2ccccc2)C(=O)N1 (stereo not drawn) returned Gal4-VP16 FLuc 13%, GLP-1R agonist 30%, RORg inh 1%, GLP1R inv ag inconclusive and HEK293 tox 6%.
For Cc1ccc(/C=C/C(=O)c2c(C)nc3ccccn23)cc1 the results were Gal4-VP16 FLuc inconclusive, GLP-1R agonist -15%, RORg inh 14µM*, GLP1R inv ag 0% and HEK293 tox inconclusive.
`Cc1cccc(OCC(=O)NCC2(N3CCN(C)CC3)CCCCC2)c1` gave GLP1R inv ag -4% and HEK293 tox 4%.
`CC(=Nc1ccccc1O)c1sc2ccccc2c1O` gave Gal4-VP16 FLuc inconclusive, GLP-1R agonist -1%, RORg inh 2µM*, GLP1R inv ag inconclusive and HEK293 tox -14%.
O=C(Nc1ccccc1C(=O)OCc1cc(=O)n2c3c(sc2n1)CCCC3)c1ccc(F)cc1 was read as GLP1R inv ag 1% and HEK293 tox -14%.
CC1(C)CC(=O)c2c(O)cc(OCC(=O)Nc3ccc(S(N)(=O)=O)cc3)cc2O1 was read as Gal4-VP16 FLuc -14%, GLP-1R agonist -2%, RORg inh -1%, GLP1R inv ag -19% and HEK293 tox -1%.
`COCCN(CCOC)c1nc(C)nc2c1nc(-c1ccccc1)n2CCN1CCCC1` gave Gal4-VP16 FLuc -4% and RORg inh -8%.
`N#Cc1ccccc1NC(=O)C(=O)NCCc1csc2nc(-c3cccc(F)c3)nn12` gave GLP1R inv ag 6% and HEK293 tox 5%.

Screening data deposited in PubChem BioAssay by National Center for Advancing Translational Sciences (NCATS).
